The values below come from PubChem BioAssay AID720504 (National Center for Advancing Translational Sciences (NCATS), 2013).

Among all 360,000 compounds or so, about 10,000 (2.8%) were called active. Another 4% or so got no clear call; they are omitted. Calls follow the shape of the dose curve; as a rule, active = well fitted inhibition curve with a large enough effect; inconclusive = small, poorly fitted or top-dose-only effect; inactive = flat fitted curve, though single readings scatter. The sample as a whole holds a higher share of actives than the screen did.
% is scaled to controls: 0 for no effect and ±100 for the full control effect; potency is read from the fitted curve at half-maximal effect.

The target of this test is Serine/threonine-protein kinase PLK1 (Homo sapiens) (UniProt P53350). As to the kind of experiment: qHTS for Inhibitors of PLK1-PDB (polo-like kinase 1 - polo-box domain): Primary Screen. Also: nearly all actives have a fitted effect of over 65% in size. As to max response, negative = inhibition: series mostly up to about 57 µM. Particulars: Plk1 PBD binding of FITC phosphopeptide, fluorescence polarization. In general terms: qHTS replaces the single test concentration by a dilution series.
Serine/threonine-protein kinase PLK1 (Homo sapiens), sequence (P53350 whole entry, looked up, the tested form may be a part): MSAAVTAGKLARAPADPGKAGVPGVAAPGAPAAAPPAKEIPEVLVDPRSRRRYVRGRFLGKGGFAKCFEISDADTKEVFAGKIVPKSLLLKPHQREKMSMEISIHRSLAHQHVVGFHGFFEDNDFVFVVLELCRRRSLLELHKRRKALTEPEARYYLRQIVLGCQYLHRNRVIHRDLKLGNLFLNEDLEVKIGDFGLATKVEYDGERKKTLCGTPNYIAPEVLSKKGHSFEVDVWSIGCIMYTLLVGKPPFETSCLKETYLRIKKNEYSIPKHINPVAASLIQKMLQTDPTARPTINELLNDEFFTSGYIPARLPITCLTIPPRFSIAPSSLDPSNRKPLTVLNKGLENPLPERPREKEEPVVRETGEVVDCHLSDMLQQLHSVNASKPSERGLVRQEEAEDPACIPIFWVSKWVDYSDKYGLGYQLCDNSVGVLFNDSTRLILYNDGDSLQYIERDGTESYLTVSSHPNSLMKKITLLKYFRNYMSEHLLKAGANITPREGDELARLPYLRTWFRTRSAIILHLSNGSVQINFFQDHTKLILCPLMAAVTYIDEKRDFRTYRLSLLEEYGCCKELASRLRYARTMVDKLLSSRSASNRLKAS
Turning to `Cc1oc(-c2ccccc2Cl)[n+]([O-])c1C`, the max response, negative = inhibition is -3.14% (inactive). As to `CC(CCc1ccccc1)NC(=O)c1ccc(Br)o1` (configuration not stated), the max response, negative = inhibition was -7.05% (inactive). On to `Cc1cc(C(=O)OCC(=O)N2C(C)CCCC2C)c2ccccc2n1` (configuration not stated), for which the max response, negative = inhibition is -9.12% (inactive). With `O=S(=O)(c1cccc(C(F)(F)F)c1)N1c2ccccc2-n2cccc2C1c1cccnc1` (configuration not stated), the max response, negative = inhibition was 4.88% (inactive). Same read-out and setting: for `CCOC(=O)C(NC(C)=O)C(=O)Nc1ccc(OC)cc1` (configuration not stated) the value was -7.21% (inactive). For `O=C(COc1ccccc1F)Nc1nc(-c2ccccn2)cs1`, the Potency is 11.9 µM (active). Regarding `Cc1ccc(NC(=O)NC(=O)N(C2CCCCC2)S(=O)(=O)c2ccccc2)cc1`, the Potency is 29.9 µM (active).

For the compound `Cc1cccc(N(CC(=O)N2CCCC2)S(C)(=O)=O)c1C`, the max response, negative = inhibition is -8.37% (inactive). Consider `CC1=NN(C(=O)Cc2ccc(C)cc2)C(O)(c2cccnc2)C1` (configuration not stated), for which the Potency was 23.8 µM (active). Take `CCN(CC)C(=O)C1=C(C)N(Cc2ccc(C(C)(C)C)cc2)C(=O)C(CC(=O)NCc2cccc3ccccc23)C1` (configuration not stated): the max response, negative = inhibition is -4.44% (inactive). For `C=CCn1c(=S)[nH]c2scc(-c3ccco3)c2c1=O`, the Potency was 26.7 µM (active). For the compound `Cc1nn(C(=O)c2ccoc2C)c(N)c1-c1ccccc1`, the max response, negative = inhibition was -3.12% (inactive). Regarding `N#Cc1nc(COc2ccc(Cl)cc2)oc1N1CCCC1`, the max response, negative = inhibition is -6.72% (inactive). `Cc1ccc(S(=O)(=O)N2[C@@H](c3ccc(Br)cc3)C(C(=O)O)=C[C@H]2CC2CCCC2)cc1`: the Potency was 23.8 µM (active). Turning to `COc1ccc(NC(=O)CN2C(=O)NC(C)(c3ccccc3)C2=O)cn1` (configuration not stated), the max response, negative = inhibition is 2.84% (inactive). Same read-out and setting: for `COc1ccc(NC(=O)CSc2nnnn2-c2cccc(OC)c2)cc1` the value was 5.21% (inactive). For `O=C(CSc1nc2ccccc2o1)N1CCN(c2ccccc2)CC1`, the max response, negative = inhibition was -6.93% (inactive).

With `C[C@H]1CN([C@@H](C)CO)C(=O)c2cc(-c3ccccc3F)cnc2O[C@H]1CN(C)C(=O)C1CCOCC1`, the max response, negative = inhibition is -20.8% (inactive).

Consider `Cc1noc(C)c1-c1ccc(C(=O)NCc2ccncc2)c2occc12`, for which the max response, negative = inhibition is -3.63% (inactive). As to `CCOC(=O)c1cnn2c(SC)ncnc12`, the max response, negative = inhibition was -4.05% (inactive). Same read-out and setting: for `Nc1[nH]c(C(=O)c2ccccc2)c(-c2ccncc2)c1C(=O)NCc1cccc2ccccc12` the value was -5.24% (inactive). Take `Cc1ccccc1S(=O)(=O)Cc1ccc(C(=O)NCCN2CCCCC2C)o1` (configuration not stated): the max response, negative = inhibition was 1.66% (inactive). For the compound `Oc1c(Cl)cc(Cl)c(Cl)c1Cc1c(O)c(Cl)cc(Cl)c1Cl`, the Potency was 21.2 µM (active).

With `O=C(Nn1cnnc1)c1ccc([N+](=O)[O-])cc1`, the max response, negative = inhibition is -3.8% (inactive). Consider `Cc1cc2oc(=O)cc(CN(C)Cc3ccccc3)c2cc1Cl`, for which the max response, negative = inhibition is -6.49% (inactive).

As to `C[C@@H]1CCCCO[C@H](CN(C)Cc2ccccc2)[C@@H](C)CN([C@H](C)CO)C(=O)c2cc(NS(=O)(=O)c3ccc(Cl)cc3)ccc2O1`, the max response, negative = inhibition is -7.57% (inactive). Consider `C[C@@H]1CN([C@H](C)CO)C(=O)CCCn2nncc2CO[C@@H]1CN(C)C(=O)OCc1ccccc1`, for which the max response, negative = inhibition was -21.8% (inactive). `O=C(Nc1nc(-c2ccncc2)cs1)C1COc2ccccc2O1` (configuration not stated): the Potency is 3.36 µM (active). Regarding `CC(C)c1ccc(OCC(O)Cn2cnc3ccccc32)cc1` (configuration not stated), the max response, negative = inhibition was -4.3% (inactive). As for `CC(NC(=O)c1ccco1)C(=O)Nc1nc(-c2ccccn2)cs1` (configuration not stated), the max response, negative = inhibition is -15.6% (inactive).

With `COc1ccc(-c2cc(=O)oc3cc(OCC(=O)N[C@@H](Cc4c[nH]c5ccccc45)C(=O)O)ccc23)cc1`, the max response, negative = inhibition is -6.27% (inactive). On to `COCCNC(=O)Nc1ccc2nc(-c3ccco3)c(-c3ccco3)nc2c1`, for which the Potency was 21.2 µM (active). On to `COc1ccc(C(C)C)cc1-c1ccc2nncn2c1`, for which the max response, negative = inhibition was -3.26% (inactive). With `CC1(C(=O)NCc2ccc3c(c2)OCO3)CCN1CCc1ccccc1` (configuration not stated), the max response, negative = inhibition was 2.52% (inactive). Regarding `COC(=O)[C@]12CCCCC=C1N(Cc1cccc3ccccc13)C(=O)[C@H](CC(=O)N1CCOCC1)C2`, the max response, negative = inhibition is -13.4% (inactive).

On to `Cc1cc2nc(-c3ccc(F)cc3)c(Cc3ccsc3)n2c(C)c1Br`, for which the max response, negative = inhibition was -4.34% (inactive). Consider `CN(C)/C=C1/Nc2ccccc2C1=O`, for which the Potency was 26.7 µM (active). Take `COc1ccc(CNC(=O)COC(=O)c2c(C)nn(-c3ccccc3)c2C)cc1OC`: the max response, negative = inhibition is -2.1% (inactive). In the case of `O=CNc1cc(-c2ccc(C(=O)N3CCOCC3)cc2)cn2c(-c3ccc(F)cc3)cnc12`, the max response, negative = inhibition was -25.7% (inactive). Consider `COc1ccc(C(C#N)=C2C=CC(=NO)c3ccccc32)cc1`, for which the max response, negative = inhibition is -0.254% (inactive). As to `NC(c1ccccc1)c1csc(NC(=O)Nc2cccc(C(F)(F)F)c2)n1` (configuration not stated), the max response, negative = inhibition is -4.96% (inactive).

For `O=C(CSc1nc2ccccc2o1)N/N=C/c1ccccc1C(=O)O`, the Potency was 26.7 µM (active).

Consider `CCCCn1nnnc1C(c1ccccc1)N1CCN(c2ccccc2OC)CC1` (configuration not stated), for which the max response, negative = inhibition was -14.9% (inactive). On the same count and under the same terms, for `O=C1CSC(=S)N1c1ccc(O)cc1` the value was 1.87% (inactive). Regarding `O[C@@H]1C[C@H](c2ccccc2)N(Cc2cccs2)C[C@H]1n1cc(C2CC2)nn1`, the max response, negative = inhibition was -0.363% (inactive).

On to `Cc1no[n+]([O-])c1COc1ccccc1/C=C1\NC(=S)NC1=O`, for which the max response, negative = inhibition was -11.5% (inactive). For the compound `Oc1cccc2ccc(/C=C/c3ccc(Br)s3)nc12`, the max response, negative = inhibition is -8.23% (inactive). As for `CC1(C)OC(=O)C2=C(C[C@@H](C3CCCCC3)O[C@@H]2c2ccc(Cl)cc2)O1`, the max response, negative = inhibition was -3.8% (inactive). On to `CC(=O)NS(=O)(=O)c1ccc(NC(=O)/C=C/c2ccccc2Cl)cc1`, for which the Potency was 29.9 µM (active). `C=CCOc1c(Br)cc(/C=N\n2nnnc2N)cc1OC`: the max response, negative = inhibition is -13.9% (inactive). Consider `OC(c1ccccc1)c1nc(-c2cnc3ccccc3c2)cs1` (configuration not stated), for which the max response, negative = inhibition was 1.51% (inactive). `COc1ccccc1CNC(=O)c1ccc(CS(=O)(=O)c2ccccc2)o1`: the max response, negative = inhibition was -4.65% (inactive). Take `CCCCCCCCN1C(=O)[C@H](CC(=O)NCc2cccc3ccccc23)C[C@@]2(C(=O)OC)CCCCC=C12`: the max response, negative = inhibition was -2.64% (inactive). Take `Cc1cc(Cl)ccc1-c1nc(NCCN(C)C)nc2ccsc12`: the max response, negative = inhibition was -8.63% (inactive). Consider `CCOC(=O)C1=CC[C@@H](c2ccccc2)N(S(=O)(=O)c2ccc(C)cc2)[C@H]1c1ccc(CC)cc1`, for which the max response, negative = inhibition was -1.73% (inactive). For the compound `CCOC(=O)[C@]12CCCC=C1N(CCC1=CCCCC1)C(=O)[C@H](CC(=O)N1CCSCC1)C2`, the max response, negative = inhibition is 1.28% (inactive). Regarding `O=C(Nc1ccc(F)cc1)c1ccc(S(=O)(=O)NCc2cccnc2)cc1`, the max response, negative = inhibition was -1.16% (inactive).
